A short description of assay [1]: stimulators of nuclear beta-catenin in C2C12, primary screen, imaging, WNT3A-conditioned medium, mouse C2C12, NPC library (AID 1117326). Also: reference of the scale not given here. As to conditions: stronger effect = higher value.
A short description of assay [2]: stimulators of insulin release from INS-1E, primary screen, cell-based, 5 mM glucose, NPC library (AID 1117329;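 active = compound raises insulin release from rat beta cells at 5 mM glucose, no numeric limit stated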; also: reference of the scale not given here). The note with it: rat INS-1E insulin secretion, at 10 µM, stronger effect = higher value.
Assay [3] can be described thus: glucagon-like peptide 1 release enhancers, primary assay, NCI-H716 cell line, NPC library (AID 1117341;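 active = compound raises GLP1 secretion from the human gut endocrine cells, with no numeric limit stated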; also: reference of the scale not given here). As to conditions: NCI-H716 cells, at 10 µM, stronger effect = higher value.
Assay [4] is described as follows: growth inhibition of GSK3B-pretreated HCT116 cells – cell-based, CellTiter-Glo, 0.2 to 20 µM (AID 1117336;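 active = compounds lowering colon cancer cell viability after pretreatment blocking the GSK3B kinase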). The note with it: HCT116 viability after GSK3B inhibitor, at 20 µM, stronger effect = higher value.
Assay [5] is described as follows: inhibition of endothelial tube formation, primary screen, imaging, VEGF stimulated, CD31 staining, tube area, NPC library (AID 1117340;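 active = compound that reduces growth-factor-driven endothelial tube area in a mixed cell culture, no cutoff stated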). The note with it: VEGF-stimulated ADSC/ECFC co-culture, at 10 µM, stronger effect = higher value.
Assay [6] can be described thus: HCT116 colon cancer cell growth inhibition, primary screen, CellTiter-Glo luminescence, NPC library (AID 1117342;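 active = compounds that lower survival of HCT116 colon cancer cells in the luminescence readout, no numeric limit stated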). The note with it: at 20 µM (top of the series). For orientation: In ATP-based viability assays light output follows the ATP content of the culture.
Assay [7] is described as follows: CellTiter-Glo luminescent readout of SW480 viability loss, NPC library primary (AID 1117343;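 active = compounds that lower viability of the colon cancer cells in the luminescence readout, with no numeric limit stated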). As to conditions: CellTiter-Glo luminescence; at 20 µM (top of the series).
A short description of assay [8]: decreased DLD-1 cellular survival, CellTiter-Glo luminescent readout, NPC compound collection, primary HTS (AID 1117346;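 active = compounds that lower survival of DLD-1 colon cancer cells in the luminescence readout, no cutoff given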). As to conditions: DLD-1 viability, CellTiter-Glo luminescence; at 20 µM (top of the series).
Assay [9] is described as follows: sensitizers of A549 cells to miR-34 induction, primary screen, imaging, A549 dox-inducible miR-34, nuclei and caspase counts (AID 1347080;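 active = compounds whose cell count with miR-34 switched on is under 0.7 times the count with it off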). The note with it: A549 miR-34 inducible, Hoechst nuclei count, 48 h.
Assay [10] deals with NAD(+) hydrolase SARM1 (Homo sapiens) (UniProt Q6SZW1). Briefly: SARM1 TIR NADase inhibitors, cell lysate, NAD-Glo luminescence (AID 1508614;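 active = compound whose remaining NAD level is above about 45 nM, limit read from the data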;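 also: higher remaining NAD means stronger inhibition of SARM1 NADase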). As to conditions: SAM-TIR HEK293T lysate NADase, at 1 µM, stronger effect = higher value.
Chain of NAD(+) hydrolase SARM1 (Homo sapiens) (Q6SZW1 whole entry, looked up): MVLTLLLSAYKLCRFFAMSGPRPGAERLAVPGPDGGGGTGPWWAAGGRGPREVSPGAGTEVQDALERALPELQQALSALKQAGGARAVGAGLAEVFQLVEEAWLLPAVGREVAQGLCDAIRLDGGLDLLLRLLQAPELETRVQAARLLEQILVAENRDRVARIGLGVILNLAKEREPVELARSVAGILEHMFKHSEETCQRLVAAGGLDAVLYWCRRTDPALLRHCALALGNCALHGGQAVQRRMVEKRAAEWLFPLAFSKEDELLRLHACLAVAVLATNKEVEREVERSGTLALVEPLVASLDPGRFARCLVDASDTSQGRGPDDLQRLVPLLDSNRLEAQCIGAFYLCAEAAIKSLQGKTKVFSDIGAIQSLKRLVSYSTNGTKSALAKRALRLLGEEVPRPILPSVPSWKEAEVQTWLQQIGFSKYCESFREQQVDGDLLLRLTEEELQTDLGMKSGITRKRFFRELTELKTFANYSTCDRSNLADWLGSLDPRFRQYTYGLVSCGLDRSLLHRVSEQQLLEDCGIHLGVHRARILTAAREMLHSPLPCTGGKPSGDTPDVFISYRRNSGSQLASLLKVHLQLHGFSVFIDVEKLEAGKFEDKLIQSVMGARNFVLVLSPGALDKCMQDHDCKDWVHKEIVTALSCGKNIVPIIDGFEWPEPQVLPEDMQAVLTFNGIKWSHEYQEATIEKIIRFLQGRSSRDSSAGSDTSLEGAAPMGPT
Setting [11] is: measured here: relative caspase fold change +Dox/-Dox.
[12] abbreviates: measured here: total cells with miR-34 induction, stronger effect = lower value.
Setting [13] is: measured here: total cells without miR-34 induction.

Active and inactive are the calls of the source. Rule as the data show it, unless noted: active = nuclear beta-catenin stimulation mostly above about 4.2% (no sharp cut-off); inactive = mostly below about 10%.

`COC(=O)c1ccccc1C(=O)OC`: the nuclear beta-catenin stimulation in assay [1] (at 10 µM) was -1.6% (inactive); in assay [1] (stimulation, at 2 µM) it was -0.6%. In assay [2], the insulin secretion stimulation was 0.5% (inactive). Moreover, in [3], the GLP1 secretion stimulation is -5.4% (inactive).

For the molecule `C[C@]12CCC(=O)C=C1CC[C@@H]1[C@@H]2CC[C@]2(C)C(=O)CC[C@@H]12`, the nuclear beta-catenin stimulation in assay [1] (at 10 µM) is -0.1% (inactive); in assay [1] (stimulation, at 2 µM), -1.6%. For the same molecule, the insulin secretion stimulation in [2] was 2.4% (inactive). For the same molecule, the viability decrease in assay [4] is 64.9% (active). Besides, in [5], the tube area decrease is -7% (inactive). The GLP1 secretion stimulation in assay [3] was -2.7% (inactive). In addition, the inhibition of viability in assay [6] is 68.5% (active). The viability decrease (inhibition) in assay [7] was 23.5% (inactive); in assay [8], 45.9% (inactive).

`NCc1cccnc1`: the nuclear beta-catenin stimulation in assay [1] (at 10 µM) is 0.8% (inactive); in assay [1] (stimulation, at 2 µM) it was 1.2%. For the same molecule, in [2], the insulin secretion stimulation is -1.3% (inactive). For the same molecule, the viability decrease in assay [4] was 16.9% (inactive). In assay [5], the tube area decrease is -11.1% (inactive). Besides, the GLP1 secretion stimulation in [3] was 0% (inactive). Besides, the inhibition of viability in assay [6] is -22.4% (active). The viability decrease (inhibition) in assay [7] is 1.8% (inactive); in [8], -13.1% (inactive). Further, the values for the fold change in assay [9] (stronger effect = lower value) and in assay [9] (setting [11]) were 0.867 (inactive) and 0.915, respectively. Also, the cell count in assay [9] (setting [12]) was 7820; in [9] (setting [13]) it was 9010. Besides, the remaining NAD in assay [10] was 10 nM (inactive).

As to `CC(C)(O)C(Cl)(Cl)Cl`, the nuclear beta-catenin stimulation in assay [1] (at 10 µM) was -0.2% (inactive); in [1] (stimulation, at 2 µM), 0.8%. Besides, the insulin secretion stimulation in assay [2] is -2.2% (inactive). Besides, the viability decrease in assay [4] is -5.6% (inactive). Besides, the tube area decrease in [5] is 1.4% (inactive). In assay [3], the GLP1 secretion stimulation was 1.1% (inactive). For the same molecule, the inhibition of viability in [6] was 4.4% (inactive). Besides, the values for the viability decrease (inhibition) in assay [7] and in assay [8] were 14% (inactive) and 6.7% (inactive), respectively. The fold change in assay [9] (stronger effect = lower value) was 0.973 (inactive); in assay [9] (setting [11]) it was 0.817. Moreover, the cell count in assay [9] (setting [12]) is 7820; in assay [9] (setting [13]), 8030. The remaining NAD in assay [10] is 10 nM (inactive).

As to `CCCCCCCCOC(=O)c1ccccc1C(=O)OCCCCCCCC`, the nuclear beta-catenin stimulation is 3.1% (inactive) in [1] (at 10 µM) and -1.3% in [1] (stimulation, at 2 µM). Besides, the insulin secretion stimulation in [2] is 0.05% (inactive). For the same molecule, the viability decrease in assay [4] is 5.3% (inactive). For the same molecule, the GLP1 secretion stimulation in [3] was -0.4% (inactive). For the same molecule, the inhibition of viability in assay [6] was 32% (inactive). Further, the viability decrease (inhibition) in assay [7] is -4.6% (inactive); in [8], 3.6% (inactive).

Consider `CCCCCCC(=O)CCCCCC/C=C/C[C@@H](O)[C@H](O)[C@@](N)(CO)C(=O)O`, for which the nuclear beta-catenin stimulation in assay [1] (at 10 µM) is -0.4% (inactive); in assay [1] (stimulation, at 2 µM) it was 1.7%. Besides, the insulin secretion stimulation in assay [2] is 1.7% (inactive). For the same molecule, the viability decrease in assay [4] is -39.7% (inactive). Moreover, in [5], the tube area decrease was -16.8% (inactive). The GLP1 secretion stimulation in [3] is -2.8% (inactive). Further, the inhibition of viability in assay [6] is -29.4% (inactive). Moreover, the viability decrease (inhibition) is 31.4% (inactive) in assay [7] and 9.9% (inactive) in [8]. The fold change was 0.991 (inactive) in assay [9] (stronger effect = lower value, cell number ratio, induced over uninduced) and 0.843 in [9] (setting [11]). The cell count in [9] (setting [12]) is 5220; in assay [9] (setting [13]), 5270.

Regarding `Clc1cccc(N2CCNCC2)c1`, the nuclear beta-catenin stimulation in assay [1] (at 10 µM) is 1% (inactive); in [1] (stimulation, at 2 µM), 0.1%. Also, in assay [2], the insulin secretion stimulation was 3.9% (inactive). Further, the viability decrease in assay [4] was 15% (inactive). The tube area decrease in assay [5] was 3.3% (inactive). Further, the GLP1 secretion stimulation in [3] was 6.5% (inactive). Besides, the inhibition of viability in assay [6] is 10.8% (inactive). Moreover, the figures for the viability decrease (inhibition) in assay [7] and in assay [8] were 68.5% (active) and 26.4% (inactive), respectively.

For the molecule `CC=CC1C(C(=O)OCc2c(F)c(F)c(COC)c(F)c2F)C1(C)C` (stereo not given), the nuclear beta-catenin stimulation in assay [1] (at 10 µM) was 2.1% (inactive); in assay [1] (stimulation, at 2 µM), -0.3%. The insulin secretion stimulation in assay [2] is 0.95% (inactive). In addition, the GLP1 secretion stimulation in [3] was -3.8% (inactive).

The values are drawn from PubChem BioAssay.
